Values without a mark were called inactive. Results filed as inconclusive are left out. The source made the active and inactive calls. Unless noted, calls come from the whole dose curve; as a rule, active = well fitted curve in the direction sought with a large enough effect in the repeat runs; inconclusive = weak or mixed curves; inactive = no such curve, though single readings can be large; an effect the other way counts as inactive or inconclusive.

The nature of assay [1]: qHTS assay for small molecule agonists of the p53 signaling pathway (AID 651631; calls by dose curve; note: nearly all actives have a fitted effect of over 15% in size). The procedure, abridged:
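HCT-116 p53RE-bla reporter line, 16 h compound treatment at 37 °C, then fluorescence after 2 h with B/G FRET substrate.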

Assay [2] is described as follows: qHTS assay for small molecules that induce genotoxicity in human embryonic kidney cells expressing luciferase-tagged ATAD5 (AID 651632). Note: nearly all actives have a fitted effect of over 15% in size. The procedure, abridged: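 Luminescent reporter readout, HEK293T ATAD5-luc line: 16 hr drug exposure (37C, 5% CO2) followed by Amplite, 30 min RT.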
A general note: qHTS replaces the single test concentration by a dilution series.

The nature of assay [3]: qHTS assay for small molecule agonists of the p53 signaling pathway - cell viability (AID 651633; calls by dose curve;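 note: p53RE-bla HCT reporter cells with a stable beta-lactamase p53 reporter; series mostly up to about 83 µM; nearly all actives have a fitted effect of over 30% in size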). In short, it runs like this: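 p53RE-bla cells were treated with compound for 16 hours at 37 C. Cytotoxicity was then measured as CellTiter-Glo luminescence after 30 min at room temperature.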
Assay [4] is described as follows: qHTS assay for small molecules that induce genotoxicity in human embryonic kidney cells expressing luciferase-tagged ATAD5 - cell viability (AID 651634; calls by dose curve; note: nearly all actives have a fitted effect of over 25% in size). The procedure, abridged:
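Viability read: CellTiter-Fluor fluorescence, 30 min at 37C. Cells: HEK293T, luciferase-tagged ATAD5. Exposure: 15.5 hr, 37C, 5% CO2, compound or DMSO vehicle.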

Assay [5] is described as follows: qHTS assay for small molecule disruptors of the mitochondrial membrane potential - cell viability (AID 720634; calls by dose curve;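 note: human HepG2 liver cancer cells; series mostly up to about 83 µM; nearly all actives have a fitted effect of over 20% in size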). The procedure, abridged: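 HepG2, 1 hr compound, 37 C. ATP luminescence via CellTiter-Glo, 30 min RT, same well as m-MPI.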
The nature of assay [6]: qHTS assay for small molecule disruptors of the mitochondrial membrane potential (AID 720635). Note: potency is the fitted concentration of half-maximal effect. In short, it runs like this: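 HepG2 cells exposed to compound 1 hr at 37C, then Mito-MPS dye 30 min. Ratio read of aggregate (540/590 nm) versus monomer (490/535 nm) fluorescence.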
The nature of assay [7]: qHTS assay to test for compound auto fluorescence at 590 nm (red) in HepG2 cells (AID 720674). The procedure, abridged:
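Fluorescence at 590 nm emission following 540 nm excitation was recorded from HepG2 wells one hour after compound transfer, with DMSO-only wells as vehicle and Rose Bengal sodium equivalency as the scale.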

A short description of assay [8]: qHTS assay to test for compound auto fluorescence at 535 nm (green) in HepG2 cells (AID 720675).
Assay [9] in a line: qHTS assay to test for compound auto fluorescence at 460 nm (blue) in HEK293 cells (AID 720678). The procedure, abridged:
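HEK293, 2,000 cells/well, 10% dialyzed FBS; attach 4-5 hr 37C; pin compound or DMSO; o/n 37C/5% CO2; fluorescence 405/460 nm; triamterene-equivalent units.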

A short description of assay [10]: qHTS assay to test for compound auto fluorescence at 535 nm (green) in HEK293 cells (AID 720680).
The nature of assay [11]: qHTS assay to test for compound auto fluorescence at 460 nm (blue) in HEK293 cell free culture (AID 720681). The procedure, abridged:
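Compounds were added to cell-free DMEM with 10% FBS and fluorescence read directly. The blue channel used 405 nm excitation and 460 nm emission, with triamterene as the reference fluorophore.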

A short description of assay [12]: qHTS assay to test for compound auto fluorescence at 535 nm (green) in HEK293 cell free culture (AID 720682). The procedure, abridged:
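Steps: dispense DMEM/10% FBS into empty wells; pin in compound or DMSO; measure fluorescence at 485/535 nm. Values are fluorescein equivalents.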

Assay [13] can be described thus: qHTS assay to test for compound auto fluorescence at 590 nm (red) in HEK293 cell free culture (AID 720683). In short, it runs like this: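 Cell-free wells of DMEM with 10% FBS received compound, and intrinsic fluorescence was read at excitation/emission 540/590 nm. Values expressed as equivalence to Rose Bengal sodium.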
Assay [14] can be described thus: qHTS assay to test for compound auto fluorescence at 590 nm (red) in HepG2 cell free culture (AID 720684). The procedure, abridged:
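Compound was pinned into wells holding MEM with 10% FBS and no cells, and red fluorescence was read at Ex/Em 540/590 nm. Signal is expressed as auto fluorescence equivalency relative to Rose Bengal sodium.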

A short description of assay [15]: qHTS assay to test for compound auto fluorescence at 460 nm (blue) in HepG2 cell free culture (AID 720685). The procedure, abridged: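 Compound (23 nL) or DMSO pinned into cell-free MEM with 10% FBS; blue fluorescence read at 405/460 nm excitation/emission, expressed as auto-fluorescence equivalency to triamterene.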
The nature of assay [16]: qHTS assay to test for compound auto fluorescence at 535 nm (green) in HepG2 cell free culture (AID 720686).
Assay [17] can be described thus: qHTS assay to test for compound auto fluorescence at 460 nm (blue) in HepG2 cells (AID 720687). In short, it runs like this: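 HepG2 cells in MEM with 10% FBS, attached overnight at 37 C, were exposed to compound or DMSO for 1 hr at 37 C, 5% CO2. Blue fluorescence was read at 405/460 nm, with triamterene as reference fluorophore.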
The target of assay [18] is Glucocorticoid receptor (Homo sapiens) (UniProt P04150). Kind of assay: qHTS assay to identify small molecule agonists of the glucocorticoid receptor (GR) signaling pathway (AID 720691; active = well fitted activation curve with a large enough effect in the signal ratio in the repeat runs, not every such curve was filed as active; the % refers to the signal ratio). The procedure, abridged:
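qHTS in GR-bla HeLa cells: 4 h settling at 37 C/5% CO2, 18 h compound incubation at 37 C, 2 h LiveBLAzer B/G FRET substrate at room temperature, fluorescence intensity measured.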

Assay [19] shares this target. The assay is described as follows: qHTS assay to identify small molecule antagonists of the glucocorticoid receptor (GR) signaling pathway (AID 720692; active = well fitted inhibition curve with a large enough effect in the signal ratio in the repeat runs, not every such curve was filed as active; the % refers to the signal ratio). In short, it runs like this:
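Inhibition of glucocorticoid signalling is measured in HeLa cells with a GRE-controlled beta-lactamase reporter; cells are co-treated with compound and 5 nM dexamethasone (final) for 18 h before FRET substrate readout.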

A short description of assay [20]: qHTS assay to test for compound auto fluorescence at 590 nm (red) in HEK293 cells (AID 720679). In short, it runs like this:
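Intensity at 540nm excitation and 590nm emission is reported as Rose Bengal sodium-equivalent autofluorescence. Measurements followed overnight exposure (37C, 5% CO2) of HEK293 cells, 2,000 per well, to 23 nL compound.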

Chain of Glucocorticoid receptor (Homo sapiens) (P04150 whole entry, looked up): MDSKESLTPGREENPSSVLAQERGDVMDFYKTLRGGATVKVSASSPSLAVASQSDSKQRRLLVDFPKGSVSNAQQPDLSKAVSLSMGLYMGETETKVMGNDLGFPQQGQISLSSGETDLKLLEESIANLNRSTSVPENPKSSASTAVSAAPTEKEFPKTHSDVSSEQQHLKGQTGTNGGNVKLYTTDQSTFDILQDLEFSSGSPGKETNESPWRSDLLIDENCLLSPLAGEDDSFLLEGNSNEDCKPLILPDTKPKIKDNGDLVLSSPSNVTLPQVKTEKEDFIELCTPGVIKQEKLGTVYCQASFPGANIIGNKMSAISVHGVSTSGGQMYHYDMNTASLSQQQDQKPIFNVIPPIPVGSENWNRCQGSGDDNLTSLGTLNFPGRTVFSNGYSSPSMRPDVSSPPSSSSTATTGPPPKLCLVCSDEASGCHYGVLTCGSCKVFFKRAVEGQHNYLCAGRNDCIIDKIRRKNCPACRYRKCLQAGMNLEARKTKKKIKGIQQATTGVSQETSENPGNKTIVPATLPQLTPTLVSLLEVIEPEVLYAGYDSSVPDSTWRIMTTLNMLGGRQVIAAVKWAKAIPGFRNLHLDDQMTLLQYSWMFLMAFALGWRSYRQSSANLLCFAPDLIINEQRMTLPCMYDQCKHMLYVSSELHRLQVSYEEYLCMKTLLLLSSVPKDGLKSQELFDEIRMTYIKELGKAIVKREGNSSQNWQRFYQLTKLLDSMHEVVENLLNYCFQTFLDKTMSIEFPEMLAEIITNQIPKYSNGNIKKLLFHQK

For `CC(=O)OCCc1ccccc1`, the Potency result in assay [1], in assay [2], in assay [3], in assay [4], in [5] and in assay [6] was “inactive” in each case. Moreover, the Potency entry in assay [9], in [11], in [15], in assay [17], in [18] and in [19] was “inactive” throughout. The compound was classed as inactive in [7], in assay [8], in [10], in assay [12], in assay [13] and in assay [14]. For the same compound, the result in assay [16] was inactive.

Take `CC(CN)CCCN` (centres undefined): the Potency entry in [1], in [2], in [3], in assay [4], in assay [5] and in assay [6] was “inactive” each time. The Potency result in [9], in assay [15], in assay [17] and in assay [18] was “inactive” throughout. Further, the compound was classed as inactive in assay [7], in [8], in assay [20], in [10], in assay [12] and in assay [13]. Also, the compound was classed as inactive in [14] and in assay [16].

In the case of `CC/C(=C\C(=N/O)C(N)=O)C(C)[N+](=O)[O-]` (centres undefined), the Potency result in [1], in assay [2], in assay [3], in assay [4], in assay [5] and in assay [6] was “inactive” each time. The Potency entry in [9], in assay [11], in assay [15], in assay [17] and in [18] was “inactive” in each case. The call in assay [7], in assay [8], in [20], in [12], in assay [13] and in assay [14] was inactive. In addition, the compound was classed as inactive in assay [16].

`CCC(C)N(C)C(=O)c1cc2ccccc2c(-c2ccccc2Cl)n1` (centres undefined): the Potency entry in assay [1], in assay [2], in assay [3], in assay [4], in assay [5] and in assay [6] was “inactive” each time. Besides, the Potency result in assay [9], in assay [11], in [15] and in [17] was “inactive” throughout. Further, the call in assay [7], in [8], in [20], in assay [10], in assay [12] and in [13] was inactive. Besides, in assay [16], the compound was classed as inactive.

Turning to `COCCOCCOCCOCCOC`, the Potency entry in assay [1], in [2], in [3], in assay [4], in assay [5] and in [6] was “inactive” each time. In addition, the Potency entry in assay [9], in assay [11], in [15], in [17] and in assay [18] was “inactive” throughout. In addition, the call in assay [7], in assay [8], in assay [20], in assay [10], in assay [12] and in [13] was inactive. Also, the compound was called inactive in assay [14] and in assay [16].

As to `O=C1[C@H](CC[C@H](O)c2ccc(F)cc2)[C@@H](c2ccc(O)cc2)N1c1ccc(F)cc1`, the Potency entry in assay [1], in [2], in [3], in assay [4], in [5] and in assay [9] was “inactive” each time. Moreover, the Potency entry in assay [11], in [15] and in assay [17] was “inactive” in each case. The Potency in [6] is 23.7 µM (active). Moreover, the outcome in [7], in [8], in [20], in assay [12], in assay [13] and in assay [14] was inactive. For the same compound, in assay [16], the compound was classed as inactive.

Turning to `O=C(c1ccccc1)c1ccc2n1CCC2C(=O)O` (centres undefined), the Potency result in [1], in assay [2], in assay [3], in assay [4], in assay [5] and in [6] was “inactive” in each case. Further, the Potency entry in [9], in assay [15] and in [17] was “inactive” throughout. Further, the compound was called inactive in [7], in assay [8], in [20], in assay [10], in [13] and in assay [14]. Also, the result in [16] was inactive.
